Results on eight molecules are retold here after PubChem BioAssay.

Several values for one entry are separate records, joined by “and”; a condition that tells them apart may be missing. Equal values may be shown once. Activity calls are given as the source filed them.

One assay deals with Albumin (Bos taurus) (UniProt P02769). Description: compounds binding labelled BSA control protein – biochemical, small-molecule microarray, Alexa647 label, 635/667 nm fluorescence, artefact control for SMM control protein annotation, profiling panel (AID 1118).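 Further: score merges 667 nm emission intensity and signal-to-noise per printed compound spot.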 The conditions noted are these: BSA-A647 binding, fluorescence 635 nm, higher = more signal.
Assay [1] can be described thus: probe aXIP binding to arrayed compounds – biochemical, NeuroSMM set, 635/667 nm fluorescence, primary screen (AID 1119).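 Further: probe is the protein aXip251-270 applied at 1 µg/mL to compound-printed slides; binding of probe to printed compounds measured as 667 nm fluorescence plus signal to noise.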 Particulars: small-molecule microarray, higher = more signal, called active from +8 up or from −8 down.
The nature of assay [2]: probe aNOTCH3 binding on compound microarray – biochemical, small-molecule microarray, 635/667 nm fluorescence, primary screen (AID 1120).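 Further: probe is a biotin-tagged antibody raised against NOTCH3 rather than NOTCH3 protein; score merges spot fluorescence near 667 nm with spot signal to noise.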 Particulars: higher = more signal.
A short description of assay [3]: probe aNOTCH2 binding on compound microarray – biochemical, small-molecule microarray, 635/667 nm fluorescence, primary screen (AID 1121).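 Further: score merges feature fluorescence read at 667 nm with its signal to noise.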 The conditions noted are these: higher = more signal.
Assay [4] addresses Carbonic anhydrase 2 (Homo sapiens) (UniProt P00918). Description: compounds binding carbonic anhydrase 2 – biochemical, small-molecule microarray, Alexa647-labelled CAII, profiling panel (AID 1122). The conditions noted are these: CAII-A647 binding fluorescence, higher = more signal.
Assay [5] in a line: COS7 lysate on small-molecule microarray, probe aHis, 635 nm (AID 1123).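 Further: z-score combines 667nm fluorescence intensity with signal-to-noise per printed compound spot.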 The conditions noted are these: COS7 cell lysate, fluorescence, higher = more signal.
The nature of assay [6]: probe aLAP1 signal on lysate-treated microarray – cell lysate, small-molecule microarray, COS7 lysate, primary screen (AID 1124).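 Further: lysate comes from COS7 cells expressing LAP1 and is applied at 0.3 µg/mL; score merges spot fluorescence near 667 nm with signal-to-noise over triplicate slides.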 Particulars: probe aLAP1, fluorescence, higher = more signal.
Another assay concerns Sam68 (KHDRBS1). Description: compounds binding KHDRBS1 protein – biochemical, small-molecule microarray, 635 nm fluorescence, primary screen (AID 1125).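 Further: score merges 667 nm channel intensity with signal to noise over triplicate slides.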 The conditions noted are these: higher = more signal.
Assay [7] relates to Chordin-like protein 2 (CHRDL2). Description: compounds binding chordin-like 2 – biochemical, small-molecule microarray, 635 nm fluorescence, primary screen (AID 1126).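 Further: printed compound slides probed with Chrdl2 protein at 4 µg/mL for 1 h at 4 C; score merges 667 nm emission intensity with signal to noise over three replicate slides.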 The conditions noted are these: fluorescence 635 nm, higher = more signal.
Assay [8] deals with Concanavalin-A (Canavalia ensiformis) (UniProt P02866). Description: compounds binding concanavalin A lectin – biochemical, small-molecule microarray, Alexa647 label, 635 nm, artefact control for SMM control protein annotation, primary screen (AID 1127).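 Further: z combines 667 nm emission intensity with signal-to-noise across three replicate slides.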 The conditions noted are these: ConA-A647 binding fluorescence, higher = more signal.
Concanavalin-A (Canavalia ensiformis), sequence (P02866 whole entry, looked up): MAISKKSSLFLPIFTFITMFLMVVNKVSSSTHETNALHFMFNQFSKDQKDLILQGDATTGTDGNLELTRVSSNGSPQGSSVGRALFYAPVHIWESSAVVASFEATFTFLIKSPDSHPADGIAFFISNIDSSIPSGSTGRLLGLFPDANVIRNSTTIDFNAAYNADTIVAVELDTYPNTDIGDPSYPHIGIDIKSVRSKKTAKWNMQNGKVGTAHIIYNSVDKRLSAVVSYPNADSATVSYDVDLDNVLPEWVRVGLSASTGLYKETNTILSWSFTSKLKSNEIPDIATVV

Albumin (Bos taurus), sequence (P02769 whole entry, looked up): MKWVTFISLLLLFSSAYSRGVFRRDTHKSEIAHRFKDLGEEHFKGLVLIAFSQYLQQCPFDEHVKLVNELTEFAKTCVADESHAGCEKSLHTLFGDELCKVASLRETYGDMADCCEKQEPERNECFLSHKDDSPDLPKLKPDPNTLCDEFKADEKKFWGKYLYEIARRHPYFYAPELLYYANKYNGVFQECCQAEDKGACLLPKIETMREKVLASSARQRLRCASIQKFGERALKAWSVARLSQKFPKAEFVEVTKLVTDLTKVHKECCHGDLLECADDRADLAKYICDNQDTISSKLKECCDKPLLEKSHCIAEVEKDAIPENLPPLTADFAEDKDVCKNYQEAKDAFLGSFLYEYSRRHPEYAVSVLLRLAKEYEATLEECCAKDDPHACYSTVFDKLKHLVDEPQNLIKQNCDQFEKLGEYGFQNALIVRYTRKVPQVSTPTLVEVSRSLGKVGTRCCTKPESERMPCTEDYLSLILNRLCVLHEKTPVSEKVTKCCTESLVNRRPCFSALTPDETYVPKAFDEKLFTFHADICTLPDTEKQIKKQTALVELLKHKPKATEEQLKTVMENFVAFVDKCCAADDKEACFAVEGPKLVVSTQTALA

For `COC(=O)C1=C(C)N(Cc2ccccc2)C2=C(C(C)=O)[C@H](c3ccccc3)[C@@](O)(C(=O)OC)C(=O)N2[C@@H]1c1ccccc1`, the composite z-score was 0.695 and -0.583 with Albumin (Bos taurus); -0.0362 and -0.182 in assay [2]; -0.0907 and -0.124 in [3]; 0.301 and -0.459 in assay [4]; 0.275 and -0.666 in assay [5]; -0.209 and -0.312 in [6]. In addition, the composite z-score with Sam68 (KHDRBS1) was 1.17 and -1.23; in assay [7], 0.564 and 0.437; in assay [8] it was 0.365 and -0.139. The composite Z-score in assay [1] is 0.124 (inactive) and 0.115 (inactive).

In the case of `CCN1C(=O)[C@H]2[C@H]3[C@H](O)[C@H](O)CC(=NOC[C@@H](O)COCc4ccco4)[C@@H]3CC[C@H]2C1=O`, the composite z-score in the assay with Albumin (Bos taurus) is -0.423 and 0.677; in assay [2] it was -0.161 and -0.0026; in assay [3], -0.17 and -0.234; in [4] it was -0.473 and 0.753; in assay [5] it was -0.945 and 0.351; in [6] it was -0.0847 and -0.0256. Besides, the composite z-score was -0.368 and 0.0907 in the assay with Sam68 (KHDRBS1); 1.54 and 0.0802 in assay [7]; -0.716 and 0.422 in assay [8]. For the same molecule, in assay [1], the composite Z-score was -1.03 (inactive) and -0.471 (inactive).

On to `CCOC(=O)C[C@H]1[C@H](OC(=O)c2ccccc2-c2ccccc2)[C@@H](NC(=O)c2ccccc2)c2cc(OCCCO)ccc2N1C(=O)c1ccc2ccccc2n1`, for which the composite z-score is 0.369 and 0.645 with Albumin (Bos taurus); 0.0223 and 0.228 in assay [2]; -0.0073 and -0.0357 in assay [3]; 0.348 and 0.0749 in [4]; 0.25 and 0.958 in assay [5]; 0.0741 and 0.356 in assay [6]. The composite z-score in the assay with Sam68 (KHDRBS1) is 0.443 and 1.2; in assay [7], 0.243 and 0.175; in assay [8], 0.436 and 1.04. Also, the composite Z-score in assay [1] was 0.095 (inactive) and 0.291 (inactive).

As for `C[C@@H]1CC[C@H]2C(=O)NC[C@@H](O)CN2[C@H]1c1ccc(Br)cc1`, the composite z-score is 0.446 and -0.624 in the assay with Albumin (Bos taurus); -0.0598 and -0.207 in assay [2]; -0.14 and -0.046 in assay [3]; 0.702 and -0.138 in assay [4]; 0.703 and 0.229 in [5]; -0.172 and -0.0957 in assay [6]. In addition, the composite z-score with Sam68 (KHDRBS1) is -0.46 and 0.119; in assay [7], -0.119 and 0.127; in [8] it was 0.407 and -0.416. Further, the composite Z-score in assay [1] is -0.312 (inactive) and 0.171 (inactive).

For `CC(C)[Si]1(C(C)C)OCc2cc(CCCc3cc4c(c(CCc5ccccc5)n3)[Si](C(C)C)(C(C)C)OC4)nc(CCc3ccccc3)c21`, the composite z-score in the assay with Albumin (Bos taurus) is -1.72 and -0.26; in assay [2], -0.124 and -0.0578; in assay [3] it was -0.125 and -0.108; in [4], -0.139 and 0.0411; in assay [5] it was 0.002 and 0.081; in assay [6], 0.485 and 0.0666. Also, the composite z-score in the assay on Sam68 (KHDRBS1) is 0.23 and 0.716; in [7] it was -0.126 and 0.424; in assay [8], -1.42 and 0.124. In [1], the composite Z-score is -0.436 (inactive) and -0.38 (inactive).

As to `C=C(C)C(=O)OC[C@@H]1CN2[C@@H](CC[C@@H](C)[C@@H]2c2ccc(Br)cc2)C(=O)O1`, the composite z-score with Albumin (Bos taurus) was 0.635; in assay [2], -0.127; in [3] it was -0.153; in assay [4] it was 0.195; in assay [5], 0.774; in assay [6] it was 0.937. The composite z-score amounted to 1.16 in the assay on Sam68 (KHDRBS1), 0.426 in [7] and 0.363 in assay [8]. The composite Z-score in assay [1] is -0.0665 (inactive).

`COC(=O)C1=C(C)N(Cc2ccccc2)[C@]23O[C@](C(=O)OC)(C(=O)N2[C@@H]1c1ccccc1)[C@H]1CCCC(=O)[C@H]13`: the composite z-score with Albumin (Bos taurus) is -0.0265 and -0.0851; in assay [2], 0.19 and -0.136; in assay [3] it was -0.0116 and -0.0649; in assay [4], 0.311 and -0.0597; in assay [5], 0.685 and -0.0027; in assay [6], 0.26 and -0.0668. Also, the composite z-score in the assay with Sam68 (KHDRBS1) was 0.174 and 0.227; in assay [7] it was 0.228 and 0.551; in assay [8], 1 and 0.279. The composite Z-score in assay [1] is -0.138 (inactive) and -0.0964 (inactive).

Turning to `C=CCN(C(=O)C(c1cccs1)N(CCOCCO)C(=O)/C=C\C(=O)O)C(C)(C)C` (stereo not given), the composite z-score with Albumin (Bos taurus) is -0.503 and -0.823; in [2] it was -0.387 and -0.349; in [3], -0.148 and -0.126; in assay [4], 0.847 and 0.9; in assay [5] it was -0.851 and 0.606; in assay [6] it was -0.957 and 0.0378. Also, the composite z-score was -1.33 and -0.246 in the assay with Sam68 (KHDRBS1); -2.31 and -1.58 in [7]; -1.4 and -1.67 in [8]. In addition, in [1], the composite Z-score was -0.48 (inactive) and -0.0662 (inactive).
